Experiments:
Assay in all cases: phenotypically active (imaging signature differs from DMSO and reproducible) at any of 0.3-9 uM (binary (1 = active, 0 = inactive)); higher = active
Details in all cases: treatment time: 24 h
[1] = tested on: A549-ACTB-RAB5A
Procedure, shortened: (§1)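 Live-cell features were measured per well and normalised to solvent control wells after fifteen gene-edited A549, HepG2 and WPMY1 reporter lines had been treated for 24 h at 0.3, 1, 3 or 9 µM in four wells each. A condition was deviating when ≥3 of 4 wells sat beyond the 95th percentile of control Euclidean distances. It was reproducible when the median replicate Pearson correlation exceeded the 95th percentile of non-replicates. Phenotypic activity demanded both.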

[2] = tested on: A549-CANX-COX4
Procedure, shortened: as §1

[3] = tested on: A549-GM130-SQSTM1
Procedure, shortened: as §1

[4] = tested on: A549-TP53BP1-CLTA
Procedure, shortened: as §1

[5] = tested on: A549-TUBA1B-RELA
Procedure, shortened: as §1

[6] = tested on: HepG2-ACTB-RAB5A
Procedure, shortened: as §1

[7] = tested on: HepG2-CANX-COX4
Procedure, shortened: as §1

[8] = tested on: HepG2-GM130-SQSTM1
Procedure, shortened: as §1

[9] = tested on: HepG2-TP53BP1-CLTA
Procedure, shortened: as §1

[10] = tested on: HepG2-TUBA1B-RELA
Procedure, shortened: as §1

[11] = tested on: WPMY1-ACTB-RAB5A
Procedure, shortened: as §1

[12] = tested on: WPMY1-CANX-COX4
Procedure, shortened: as §1

[13] = tested on: WPMY1-GM130-SQSTM1
Procedure, shortened: as §1

[14] = tested on: WPMY1-TP53BP1-CLTA
Procedure, shortened: as §1

[15] = tested on: WPMY1-TUBA1B-RELA
Procedure, shortened: as §1

Measured: phenotypically active

CC(=O)CCCCn1c(=O)c2c(ncn2C)n(C)c1=O [Pentoxifylline]
inactive: [1] 0 | [2] 0 | [3] 0 | [4] 0 | [5] 0 | [6] 0 | [7] 0 | [8] 0 | [9] 0 | [10] 0 | [11] 0 | [12] 0 | [13] 0 | [14] 0 | [15] 0

Cc1ccccc1C(OCCN(C)C)c1ccccc1 (stereo not given) [orphenadrine]
inactive: [1] 0 | [2] 0 | [3] 0 | [4] 0 | [5] 0 | [6] 0 | [7] 0 | [8] 0 | [9] 0 | [10] 0 | [11] 0 | [12] 0 | [13] 0 | [14] 0 | [15] 0

NCCCC(O)(P(=O)(O)O)P(=O)(O)O [alendronate]
inactive: [1] 0 | [2] 0 | [3] 0 | [4] 0 | [5] 0 | [6] 0 | [7] 0 | [8] 0 | [9] 0 | [10] 0 | [11] 0 | [12] 0 | [13] 0 | [14] 0 | [15] 0

NC(=O)c1ncn([C@@H]2O[C@H](CO)[C@@H](O)[C@H]2O)c1N
inactive: [1] 0 | [2] 0 | [3] 0 | [4] 0 | [5] 0 | [6] 0 | [7] 0 | [8] 0 | [9] 0 | [10] 0 | [11] 0 | [12] 0 | [13] 0 | [14] 0 | [15] 0

Nc1ccc(O)c(C(=O)O)c1 [mesalazine]
inactive: [1] 0 | [2] 0 | [3] 0 | [4] 0 | [5] 0 | [6] 0 | [7] 0 | [8] 0 | [9] 0 | [10] 0 | [11] 0 | [12] 0 | [13] 0 | [14] 0 | [15] 0

C/C=C1/[C@H]2C=C(C)C[C@]1(N)c1ccc(=O)[nH]c1C2 [Huperzine A]
inactive: [1] 0 | [2] 0 | [3] 0 | [4] 0 | [5] 0 | [6] 0 | [7] 0 | [8] 0 | [9] 0 | [10] 0 | [11] 0 | [12] 0 | [13] 0 | [14] 0 | [15] 0

COc1ccc(C(=O)Nc2sc3c(c2C(N)=O)CCCC3)cc1OC
inactive: [1] 0 | [2] 0 | [3] 0 | [4] 0 | [5] 0 | [6] 0 | [7] 0 | [8] 0 | [9] 0 | [10] 0 | [11] 0 | [12] 0 | [13] 0 | [14] 0 | [15] 0

O=C(/C=C/c1ccc(OCc2ccccc2)cc1)c1c(O)cc(OCc2ccccc2)cc1OCc1ccccc1 [4,2,4'-Tribenzyloxy-6'-hydroxychalcone]
inactive: [1] 0 | [2] 0 | [3] 0 | [4] 0 | [5] 0 | [6] 0 | [7] 0 | [8] 0 | [9] 0 | [10] 0 | [11] 0 | [12] 0 | [13] 0 | [14] 0 | [15] 0

O=C(NC(CO)C(O)c1ccc([N+](=O)[O-])cc1)C(Cl)Cl (stereo not given) [Chloramphenicol]
inactive: [1] 0 | [2] 0 | [3] 0 | [4] 0 | [5] 0 | [6] 0 | [7] 0 | [8] 0 | [9] 0 | [10] 0 | [11] 0 | [12] 0 | [13] 0 | [14] 0 | [15] 0

CN([C@H]1c2cc(OCCCC(F)(F)F)ccc2OC(C)(C)[C@@H]1O)S(C)(=O)=O
inactive: [1] 0 | [2] 0 | [3] 0 | [4] 0 | [5] 0 | [6] 0 | [7] 0 | [8] 0 | [9] 0 | [10] 0 | [11] 0 | [12] 0 | [13] 0 | [14] 0 | [15] 0

CCOc1cc(CC(=O)N[C@@H](CC(C)C)c2ccccc2N2CCCCC2)ccc1C(=O)O [repaglinide]
inactive: [1] 0 | [2] 0 | [3] 0 | [4] 0 | [5] 0 | [6] 0 | [7] 0 | [8] 0 | [9] 0 | [10] 0 | [11] 0 | [12] 0 | [13] 0 | [14] 0 | [15] 0

N#Cc1ccccc1OCC(O)CNCCNC(=O)Nc1ccccc1 (stereo not given)
inactive: [1] 0 | [2] 0 | [3] 0 | [4] 0 | [5] 0 | [6] 0 | [7] 0 | [8] 0 | [9] 0 | [10] 0 | [11] 0 | [12] 0 | [13] 0 | [14] 0 | [15] 0

Cc1cccc(Nc2ccccc2C(=O)O)c1C [mefenamic-acid]
inactive: [1] 0 | [2] 0 | [3] 0 | [4] 0 | [5] 0 | [6] 0 | [7] 0 | [8] 0 | [9] 0 | [10] 0 | [11] 0 | [12] 0 | [13] 0 | [14] 0 | [15] 0

CC(=O)/N=c1/sc(S(N)(=O)=O)nn1C [methazolamide]
inactive: [1] 0 | [2] 0 | [3] 0 | [4] 0 | [5] 0 | [6] 0 | [7] 0 | [8] 0 | [9] 0 | [10] 0 | [11] 0 | [12] 0 | [13] 0 | [14] 0 | [15] 0

C/C=C(/C(=C/C)c1ccc(O)cc1)c1ccc(O)cc1 [dienestrol]
inactive: [1] 0 | [2] 0 | [3] 0 | [4] 0 | [5] 0 | [6] 0 | [7] 0 | [8] 0 | [9] 0 | [10] 0 | [11] 0 | [12] 0 | [13] 0 | [14] 0 | [15] 0

Nc1ccc(C(=O)O)c(O)c1 [aminosalicylate]
inactive: [1] 0 | [2] 0 | [3] 0 | [4] 0 | [5] 0 | [6] 0 | [7] 0 | [8] 0 | [9] 0 | [10] 0 | [11] 0 | [12] 0 | [13] 0 | [14] 0 | [15] 0

O=C(O)CCCC[C@@H]1SC[C@@H]2NC(=O)N[C@@H]21 [Biotin]
inactive: [1] 0 | [2] 0 | [3] 0 | [4] 0 | [5] 0 | [6] 0 | [7] 0 | [8] 0 | [9] 0 | [10] 0 | [11] 0 | [12] 0 | [13] 0 | [14] 0 | [15] 0

NCCCC[C@H](N[C@@H](CCc1ccccc1)C(=O)O)C(=O)N1CCC[C@H]1C(=O)O [lisinopril]
inactive: [1] 0 | [2] 0 | [3] 0 | [4] 0 | [5] 0 | [6] 0 | [7] 0 | [8] 0 | [9] 0 | [10] 0 | [11] 0 | [12] 0 | [13] 0 | [14] 0 | [15] 0

CCCCCC1CC1CC1CC1CCCCCCCC(=O)O (stereo not given)
inactive: [1] 0 | [2] 0 | [3] 0 | [4] 0 | [5] 0 | [6] 0 | [7] 0 | [8] 0 | [9] 0 | [10] 0 | [11] 0 | [12] 0 | [13] 0 | [14] 0 | [15] 0

COCCOC(=O)C1=C(C)NC(C)=C(C(=O)OC(C)C)C1c1cccc([N+](=O)[O-])c1 (stereo not given) [nimodipine]
inactive: [1] 0 | [2] 0 | [3] 0 | [4] 0 | [5] 0 | [6] 0 | [7] 0 | [8] 0 | [9] 0 | [10] 0 | [11] 0 | [12] 0 | [13] 0 | [14] 0 | [15] 0

C[C@]1(OC(=O)/C=C/c2ccccc2)C[C@@H](O)[C@]2(O)C=CO[C@@H](O[C@@H]3O[C@H](CO)[C@@H](O)[C@H](O)[C@H]3O)[C@@H]21 [Harpagoside]
inactive: [1] 0 | [2] 0 | [3] 0 | [4] 0 | [5] 0 | [6] 0 | [7] 0 | [8] 0 | [9] 0 | [10] 0 | [11] 0 | [12] 0 | [13] 0 | [14] 0 | [15] 0

C[C@H]1[C@H](C)CC[C@]2(C(=O)O)CC[C@]3(C)C(=CC[C@@H]4[C@@]5(C)CC[C@H](O)C(C)(C)[C@@H]5CC[C@]43C)[C@H]12 [Ursolic acid]
inactive: [1] 0 | [2] 0 | [3] 0 | [4] 0 | [5] 0 | [6] 0 | [7] 0 | [8] 0 | [9] 0 | [10] 0 | [11] 0 | [12] 0 | [13] 0 | [14] 0 | [15] 0

O=C1CCc2cc(OCCCCc3nnnn3C3CCCCC3)ccc2N1 [Cilostazol]
inactive: [1] 0 | [2] 0 | [3] 0 | [4] 0 | [5] 0 | [6] 0 | [7] 0 | [8] 0 | [9] 0 | [10] 0 | [11] 0 | [12] 0 | [13] 0 | [14] 0 | [15] 0

Cc1[nH]c2ccccc2c1CCNC(=O)c1ccccc1F
inactive: [1] 0 | [2] 0 | [3] 0 | [4] 0 | [5] 0 | [6] 0 | [7] 0 | [8] 0 | [9] 0 | [10] 0 | [11] 0 | [12] 0 | [13] 0 | [14] 0 | [15] 0

CC[N+](CC)(CC)CCOc1cccc(OCC[N+](CC)(CC)CC)c1OCC[N+](CC)(CC)CC [gallamine-triethiodide]
inactive: [1] 0 | [2] 0 | [3] 0 | [4] 0 | [5] 0 | [6] 0 | [7] 0 | [8] 0 | [9] 0 | [10] 0 | [11] 0 | [12] 0 | [13] 0 | [14] 0 | [15] 0

CN1CC(=O)N2[C@H](c3ccc4c(c3)OCO4)c3[nH]c4ccccc4c3C[C@@H]2C1=O [tadalafil]
inactive: [1] 0 | [2] 0 | [3] 0 | [4] 0 | [5] 0 | [6] 0 | [7] 0 | [8] 0 | [9] 0 | [10] 0 | [11] 0 | [12] 0 | [13] 0 | [14] 0 | [15] 0
